In the supplement of paper PMC9844399:
Structures can show the parent of a compound that is named as a salt.

system: HeLa; assay: nuclear count per well, robust Z-score vs DMSO; higher = more cells (less toxicity); details: 10 µM; 6 h
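Note: Hoechst-stained nuclei counted by automated confocal imaging of four fields per well in 384-well plates, with the robust Z-score based on the per-plate DMSO median and robust SD.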

| SMILES | nuclear count per well |
| --- | --- |
| NCCCCNS(=O)(=O)c1ccc2c(Cl)cccc2c1 [W-13 hydrochloride] | -0.741 |
| CNS(=O)(=O)CCc1ccc2[nH]cc(C3CCN(C)CC3)c2c1 | -0.5 |
| COc1ccc2c(c1)c(CC(=O)O)c(C)n2C(=O)c1ccc(Cl)cc1 [Indomethacin] | 0.64 |
| Clc1ccc(C(Cn2ccnc2)OCc2csc3c(Cl)cccc23)c(Cl)c1 (stereo not given) [Sertaconazole] | 0.262 |
| COc1ccc2[nH]c([S+]([O-])Cc3ncc(C)c(OC)c3C)nc2c1 (stereo not given) [Omeprazole] | -0.664 |
| CN(C)c1nc(N(C)C)nc(N(C)C)n1 [Altretamine] | 0.0993 |
| COc1ccc2cc1Oc1ccc(cc1)C[C@H]1c3cc(c(OC)cc3CCN1C)Oc1c(OC)c(OC)cc3c1[C@H](C2)N(C)CC3 [Tetrandine] | 1.11 |
| CCCCC[C@H](O)/C=C/[C@H]1C(=O)C[C@H](O)[C@@H]1C/C=C\CCCC(=O)O [Prostaglandin  D2] | -0.144 |
| Cc1cn([C@@H]2C[C@@H](O)[C@H](CO)O2)c(=O)[nH]c1=O [Telbivudine] | -0.757 |
| COCCCCCCCCCCCC(=O)O [12-Methoxydodecanoic acid] | 0.27 |
| Nc1cc(N2CCCCC2)nc(N)[n+]1[O-] [Minoxidil] | 0.407 |
| CS(=O)(=O)c1ccc(C(=O)Nc2ccc(Cl)c(-c3ccccn3)c2)c(Cl)c1 [Vismodegib (GDC-0449)] | -1.68 |
| C[C@]12CC[C@@H]3c4ccc(OS(=O)(=O)O)cc4CC[C@H]3[C@@H]1CCC2=O [Estropipate] | -0.293 |
| CCC(C)n1ncn(-c2ccc(N3CCN(c4ccc(OCC5COC(Cn6cncn6)(c6ccc(Cl)cc6Cl)O5)cc4)CC3)cc2)c1=O (stereo not given) [Itraconazole] | -0.0619 |
| CC(=O)OCC(=O)[C@@]1(O)CC[C@H]2[C@@H]3CCC4=CC(=O)CC[C@]4(C)[C@@]3(F)[C@@H](O)C[C@@]21C [Fludrocortisone Acetate] | 1.2 |
| C=CC(N)CCC(=O)O (stereo not given) [Vigabatrin] | 0.0325 |
| CCCCCC(O)C=CC1C(O)CC(O)C1CC=CCCCC(=O)O (stereo not drawn) [8-epi-Prostaglandin F2a] | 0.282 |
| CNC(=O)c1cc(Oc2ccc(NC(=O)Nc3ccc(Cl)c(C(F)(F)F)c3)c(F)c2)ccn1 [Regorafenib (BAY 73-4506)] | 0.877 |
| COc1cc2nc(N3CCN(C(=O)C4CCCO4)CC3)nc(N)c2cc1OC (stereo not given) | 0.393 |
| CC(=O)N[C@@H](CS)C(=O)O [Acetylcysteine] | 0.695 |

| SMILES | nuclear count per well |
| --- | --- |
| O=c1cc(-c2cccc3c2Sc2ccccc2S3)oc(N2CCOCC2)c1 | 1.91 |
| CCCCC/C=C\C/C=C\C/C=C\C/C=C\CCCC(=O)O[C@@H](CO)COCCCCCCCCCCCCCCCC [1-Hexadecyl-2-arachidonoyl-glycerol] | 0.524 |
| Cc1ccccc1C(=O)Nc1ccc(C(=O)N2CCCC(O)c3cc(Cl)ccc32)c(C)c1 (stereo not given) [Tolvaptan] | 0.183 |
| C[C@]12CCC(=O)C=C1CC[C@@H]1[C@@H]2[C@@H](O)C[C@@]2(C)[C@H]1CC[C@]2(O)C(=O)CO [Hydrocortisone] | -0.344 |
| CCCCC/C=C\C/C=C\C/C=C\C/C=C\CCCC(=O)OC(CO)CO [2-Arachidonoylglycerol] | -1.06 |
| CCCCN1C[C@H](O)[C@@H](O)[C@H](O)[C@H]1CO | 0.413 |
| CC(=O)O[C@H]1C(=O)[C@@]2(C)[C@H]([C@H](OC(=O)c3ccccc3)[C@]3(O)C[C@H](OC(=O)[C@H](O)[C@@H](NC(=O)c4ccccc4)c4ccccc4)C(C)=C1C3(C)C)[C@]1(OC(C)=O)CO[C@@H]1C[C@@H]2O [Paclitaxel (Taxol)] | -4.17 |
| CC(=O)O[C@H]1C(=O)[C@@]2(C)[C@H]([C@H](OC(=O)c3ccccc3)[C@]3(O)C[C@H](OC(=O)[C@H](O)[C@@H](NC(=O)c4ccccc4)c4ccccc4)C(C)=C1C3(C)C)[C@]1(OC(C)=O)CO[C@@H]1C[C@@H]2O [Paclitaxel] | -2.64 |
| CCc1cccc2c3c([nH]c12)C(CC)(CC(=O)O)OCC3 (stereo not given) [Etodolac] | -1.07 |
| Cc1[nH]c2ccccc2c1CCNC(=O)c1ccccc1F | -0.994 |
| C[C@H](N[C@@H](CCc1ccccc1)C(=O)O)C(=O)N1CCC[C@H]1C(=O)O [Enalaprilat Maleate] | -0.807 |
| C=CC[N+]1([C@H]2C[C@H]3[C@@H]4CC[C@H]5C[C@H](O)[C@@H](N6CCOCC6)C[C@]5(C)[C@H]4CC[C@]3(C)[C@H]2OC(C)=O)CCCC1 [Rocuronium Bromide] | 1.14 |
| CC/C=C\C/C=C\C/C=C\CCCCCCCCCC(=O)O [Eicosatrienoic acid (20:3 n-3)] | 1.23 |
| CC(S)C(=O)NCC(=O)O (stereo not given) [Tiopronin] | 0.258 |
| C[C@H]1C[C@@H]2[C@H]([C@@H](O)C[C@@]3(C)[C@H]2CC[C@]3(O)C(=O)CO)[C@@]2(C)C=CC(=O)C=C12 [Methylprednisolone] | -0.0774 |
| COc1cc2nc(N3CCN(C(=O)C4COc5ccccc5O4)CC3)nc(N)c2cc1OC (stereo not given) [Doxazosin Mesylate] | 0.467 |
| CO[C@H]1/C=C/O[C@@]2(C)Oc3c(C)c(O)c4c(O)c(c(/C=N/N5CCN(C)CC5)c(O)c4c3C2=O)NC(=O)/C(C)=C\C=C\[C@H](C)[C@H](O)[C@@H](C)[C@@H](O)[C@@H](C)[C@H](OC(C)=O)[C@@H]1C [Rifampicin] | 0.709 |
| CC(=O)N[C@@H](CSC/C=C(\C)CCC=C(C)C)C(=O)O [N-Acetyl-S-geranyl-L-cysteine] | 0.483 |
| CCC(=O)O[C@]1(C(=O)SCF)[C@H](C)C[C@H]2[C@@H]3C[C@H](F)C4=CC(=O)C=C[C@]4(C)[C@@]3(F)[C@@H](O)C[C@@]21C [Fluticasone Propionate] | 0.295 |
| CCCCS(=O)(=O)N[C@@H](Cc1ccc(OCCCCC2CCNCC2)cc1)C(=O)O | 0.264 |
